For 3 compounds, growth inhibition, inhibition and outcome results are on record in PubChem BioAssay.

Each structure is given as a SMILES string. Values without a mark were called inactive. For part of these data: Potency and affinity values are given separately. Active and inactive are the calls of the source. Unless noted, no rule for the calls is given here.

Assay [1] is described as follows: antimalarial activity against Dd2 strain (AID 2302;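 active = growth inhibition above 50% at the single 2 µM test dose, taken to imply half-maximal potency below 2 µM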;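 also: 0% = DMSO untreated growth and 100% = chloroquine plus artemisinin killed control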). The following applies: P. falciparum Dd2 in RBCs, LDH growth readout, 72 h; at 2 µM; active compounds read high.
A short description of assay [2]: HepG2 cytotoxicity, primary screen, cytotoxicity control for P. falciparum antimalarial project, cell-based, ATP luminescence (AID 2303;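 active = inhibition above 50%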;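 also: 0% = DMSO wells and 100% = digitonin-killed cells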). The following applies: HepG2 viability, 24-48 h, at 10 µM, active compounds read high.
Assay [3] has as its target L-lactate dehydrogenase (Plasmodium falciparum (isolate CDC / Honduras)) (UniProt Q27743). As to the kind of experiment: PfLDH activity inhibition – cell lysate, 3D7 strain, counter-screen for P. falciparum growth inhibition project (AID 2304).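 Also: 0% = vehicle and 100% = reference inhibitor.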 Particulars: P. falciparum 3D7 crude extract, LDH APAD/NBT absorbance; at 2 µM; active compounds read high. (In general: Counterscreens check selectivity or assay interference.)

Assay [4] is described as follows: inhibition of 3D7 malaria parasite growth – strain 3D7 (AID 2306).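 Also: 0% = DMSO wells and 100% = chloroquine plus artemisinin control wells.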 Particulars: P. falciparum 3D7 erythrocytic growth, LDH absorbance, 72 h; at 2 µM; active compounds read high.
The target of assay [5] is Calcium-dependent protein kinase 1 (Plasmodium falciparum (isolate 3D7)) (UniProt P62344). In words: PfCDPK1 kinase inhibitors, biochemical, TCAMS library (AID 1159585; cut-off not given, nearly all actives have IC50 up to about 0.98 µM;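 also: inhibitors leave more ATP so luminescence rises with inhibition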). Particulars: recombinant PfCDPK1, Kinase-Glo ATP depletion luminescence.
Assay [6] addresses Plasmodium falciparum protein kinase 6 (PK6, PF3D7_1337100) (UniProt Q8IDW1). As to the kind of experiment: PfPK6 kinase inhibitors, biochemical, TCAMS library (AID 1159586). Particulars: recombinant PfPK6, Kinase-Glo ATP depletion luminescence.
Assay [7] has as its target Protein kinase 7 (PK7), Plasmodium falciparum 3D7 (PF3D7_0213400) (UniProt Q7YTF7). As to the kind of experiment: inhibition of Plasmodium PK7 catalytic activity – biochemical, TCAMS antimalarial set, Kinase-Glo luminescence (AID 1159587). The following applies: recombinant PfPK7, Kinase-Glo ATP depletion luminescence.
Assay [8] concerns the target Calcium-dependent protein kinase 4 (Plasmodium falciparum (isolate 3D7)) (UniProt Q8IBS5). As to the kind of experiment: PfCDPK4 kinase inhibitors, biochemical, TCAMS library (AID 1159588; cut-off not given, nearly all actives have IC50 up to about 0.91 µM). Particulars: recombinant PfCDPK4, Kinase-Glo ATP depletion luminescence. In general terms: Kinase-Glo measures the ATP left after a reaction by luminescence.

Chain of Protein kinase 7 (PK7), Plasmodium falciparum 3D7 (PF3D7_0213400) (Q7YTF7 1-343): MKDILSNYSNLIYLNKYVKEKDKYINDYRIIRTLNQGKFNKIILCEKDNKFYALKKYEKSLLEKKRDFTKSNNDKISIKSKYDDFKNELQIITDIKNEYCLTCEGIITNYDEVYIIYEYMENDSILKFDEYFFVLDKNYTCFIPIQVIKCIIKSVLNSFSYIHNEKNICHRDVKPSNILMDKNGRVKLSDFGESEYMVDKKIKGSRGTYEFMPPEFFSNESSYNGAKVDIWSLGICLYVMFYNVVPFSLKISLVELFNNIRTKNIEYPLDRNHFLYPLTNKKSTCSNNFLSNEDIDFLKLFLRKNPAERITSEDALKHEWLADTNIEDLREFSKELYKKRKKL
Chain of L-lactate dehydrogenase (Plasmodium falciparum (isolate CDC / Honduras)) (Q27743 whole entry, looked up): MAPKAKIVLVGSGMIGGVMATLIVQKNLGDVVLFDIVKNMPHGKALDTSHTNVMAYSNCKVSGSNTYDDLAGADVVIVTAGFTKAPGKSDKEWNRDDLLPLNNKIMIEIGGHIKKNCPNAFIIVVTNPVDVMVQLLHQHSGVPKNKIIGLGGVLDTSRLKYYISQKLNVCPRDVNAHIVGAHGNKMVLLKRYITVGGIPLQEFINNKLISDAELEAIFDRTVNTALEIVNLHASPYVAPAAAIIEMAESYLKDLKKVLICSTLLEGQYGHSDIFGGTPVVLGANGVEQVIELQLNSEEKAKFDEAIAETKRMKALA
Chain of Plasmodium falciparum protein kinase 6 (PK6, PF3D7_1337100) (Q8IDW1 1-305): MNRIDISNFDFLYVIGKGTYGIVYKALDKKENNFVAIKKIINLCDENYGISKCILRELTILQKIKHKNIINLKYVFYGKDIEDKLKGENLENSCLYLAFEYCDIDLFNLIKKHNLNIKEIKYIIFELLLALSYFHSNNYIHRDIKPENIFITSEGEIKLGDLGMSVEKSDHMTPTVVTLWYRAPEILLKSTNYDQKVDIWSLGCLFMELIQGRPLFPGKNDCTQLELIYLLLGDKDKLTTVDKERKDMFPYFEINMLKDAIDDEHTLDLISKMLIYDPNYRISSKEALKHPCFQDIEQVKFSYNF
Chain of Calcium-dependent protein kinase 1 (Plasmodium falciparum (isolate 3D7)) (P62344 whole entry, looked up): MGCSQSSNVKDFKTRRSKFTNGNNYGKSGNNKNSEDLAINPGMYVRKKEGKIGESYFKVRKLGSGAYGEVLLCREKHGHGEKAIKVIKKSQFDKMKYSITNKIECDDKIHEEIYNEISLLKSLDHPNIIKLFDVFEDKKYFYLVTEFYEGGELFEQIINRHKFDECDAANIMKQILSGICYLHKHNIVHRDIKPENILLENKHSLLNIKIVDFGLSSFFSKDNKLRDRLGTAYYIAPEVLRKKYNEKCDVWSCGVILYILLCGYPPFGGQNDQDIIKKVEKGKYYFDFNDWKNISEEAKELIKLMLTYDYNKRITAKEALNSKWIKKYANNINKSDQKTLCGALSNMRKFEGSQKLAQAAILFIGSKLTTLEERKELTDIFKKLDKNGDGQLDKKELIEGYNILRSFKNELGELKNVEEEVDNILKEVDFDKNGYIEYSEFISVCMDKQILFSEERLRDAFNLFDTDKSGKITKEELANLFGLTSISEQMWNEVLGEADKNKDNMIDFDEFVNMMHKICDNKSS
Chain of Calcium-dependent protein kinase 4 (Plasmodium falciparum (isolate 3D7)) (Q8IBS5 whole entry, looked up): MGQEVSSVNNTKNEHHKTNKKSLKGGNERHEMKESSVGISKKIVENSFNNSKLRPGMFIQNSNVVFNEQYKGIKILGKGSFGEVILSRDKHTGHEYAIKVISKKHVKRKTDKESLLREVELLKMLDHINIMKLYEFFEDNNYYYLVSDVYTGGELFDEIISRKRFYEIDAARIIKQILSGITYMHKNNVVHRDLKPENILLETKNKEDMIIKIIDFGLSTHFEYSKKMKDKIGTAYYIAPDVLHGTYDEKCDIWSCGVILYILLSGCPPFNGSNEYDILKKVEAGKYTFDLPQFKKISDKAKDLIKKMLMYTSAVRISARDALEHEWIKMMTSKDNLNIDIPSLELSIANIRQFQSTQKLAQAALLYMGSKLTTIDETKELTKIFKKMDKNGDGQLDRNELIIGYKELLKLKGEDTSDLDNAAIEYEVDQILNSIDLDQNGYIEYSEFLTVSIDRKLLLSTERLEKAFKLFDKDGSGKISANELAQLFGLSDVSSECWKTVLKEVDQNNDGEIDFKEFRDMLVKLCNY

For the compound `O=C(Nc1ccc(Cl)cc1)c1ccc(S(=O)(=O)NCC2CCN(CC3CCCCC3)CC2)cc1`, the figures for the growth inhibition in assay [1] and in assay [4] were 8% and 93% (active), respectively. The inhibition in assay [2] is 40%; in assay [3], -2%. Also, the result in assay [5], in assay [6], in assay [7] and in assay [8] was inactive.
`COc1cccc(Cc2c(C)nc3nc(N)nc(N)c3c2C)c1`: the growth inhibition in assay [1] is 1%; in assay [4] it was 95% (active). The inhibition in assay [2] is 65% (active); in assay [3], -2%. Besides, the outcome in assay [5], in assay [6], in assay [7] and in assay [8] was inactive.
As for `CN1CCCC1CCOc1ccc2c(c1)N(C(=O)Nc1cc(Br)cc(C(F)(F)F)c1)CC2` (centres undefined), the values for the growth inhibition in assay [1] and in assay [4] were 97% (active) and 102% (active), respectively. For the same compound, the inhibition in assay [2] was 13%; in assay [3] it was -6%. For the same compound, the result in assay [5], in assay [6], in assay [7] and in assay [8] was inactive.

The inhibition is the relative decrease from the control value, in per cent.
